High-throughput results from PubChem BioAssay.
Most compounds without a hit are left out; they make up all but 1.9% or so of the library.
Vif inh – blocks HIV Vif function; HEK293T cells, Vif self-association by quenched fluorescence, imaging, 24 h; inhibition, % at 7.49 µM; actives 0.35% (n = 340,000); AID 602346; in the data active means inhibition above about 50%, passing the limit was not always enough; inconclusive means no clear call, values can overlap the other calls; inactive means below about 31%
Neddyl block – cullin neddylation inhibition; P61081+Q13564; TR-FRET cullin neddylation, biochemical; inhibition, % at 25 µM; actives 0.58% (n = 360,000); AID 651699; in the data active means inhibition above about 36%
A1 inh – inhibitors of the anti-apoptotic protein A1, read as caspase activation. MEF A1-2A-BIM cells, Caspase-Glo 3/7 luminescence, 3 h; percent of clofoctol response, vehicle zero. caspase activation, % (test concentration not listed). actives 0.066% (n = 330,000);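 active means over half of replicate activation scores above 10%, or exactly half above 10 with the replicate mean above 10; inconclusive means replicate mean below 10 yet half the replicates above 10; inactive means over half of replicates below 10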
GSIS activator – GLuc luminescence reporter in INS-1E cells, primary screen for activators of glucose-dependent secretion of insulin | INS-1E GLuc reporter insulin secretion, 2-3 h | activation, % at 16.6 µM | actives 0.61% (n = 370,000) | AID 743287;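 active means lowest replicate activation of at least 40%, so every replicate reaches that level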
dFosB act-1 – enhances mouse delta FosB homodimer DNA binding; P13346; purified delta FosB, TAMRA-CDK5 oligo fluorescence polarization; percent of positive-control signal above neutral wells; activation, % at 25 µM; actives 0.99% (n = 340,000);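 active means mean activation above about 17%, with every replicate also reaching it, limit read from the data, passing the limit was not always enough; inconclusive means only one of the two conditions met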
Target sequence (P13346 whole entry, looked up): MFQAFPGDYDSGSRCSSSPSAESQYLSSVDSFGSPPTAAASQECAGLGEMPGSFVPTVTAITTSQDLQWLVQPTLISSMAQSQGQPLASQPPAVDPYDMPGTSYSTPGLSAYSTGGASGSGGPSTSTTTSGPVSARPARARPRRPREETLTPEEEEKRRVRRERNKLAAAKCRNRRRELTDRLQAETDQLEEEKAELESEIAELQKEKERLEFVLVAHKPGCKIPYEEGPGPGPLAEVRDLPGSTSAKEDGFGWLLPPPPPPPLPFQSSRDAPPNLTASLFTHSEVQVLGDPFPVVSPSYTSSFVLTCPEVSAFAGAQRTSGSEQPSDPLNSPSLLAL
dFosB act-2 – delta FosB (mouse) homodimer activation. 2,400 tested, under 10 active. purified delta FosB, TAMRA-CDK5 oligo fluorescence polarization; normalised: neutral wells 0, positive control 100. activation, % at 24.9 µM. shares compounds with dFosB act-1;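 active means highest replicate activation at or above 34% and every replicate reaching that threshold; inconclusive means meets only one of the two criteria; inactive means meets neither criterion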;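 further: higher polarization means more probe DNA bound by delta FosB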
Each line names hits and unclear results; the compound was inactive in the other large screens (follow-up assays come after a bar, where shown).

COc1cccc(NC(=O)/C=C/c2ccco2)c1	none
CN(C)CCCN(C(=O)c1cc(-c2cccs2)nc2ccccc12)c1nc2ccc(F)cc2s1	dFosB act-1 28 | dFosB act-2 inactive
CC(=O)Nc1ccc(NC(=O)C2CCCN(c3nnc(-n4cccc4)s3)C2)cc1 (stereo not drawn)	dFosB act-1 31 (no result: GSIS activator) | dFosB act-2 inactive
O=C(CN1C(=O)S/C(=C\c2ccccn2)C1=O)Nc1ccc(F)cc1	dFosB act-1 48 | dFosB act-2 inactive
CCOc1cc(C(=O)Nc2ccc3c4c(cccc24)C(=O)N3CC)cc(OCC)c1OCC	dFosB act-1 24 | dFosB act-2 inactive
C/C(=N/NC(=O)c1ccc2c(c1)OCO2)c1ccc(NC(=O)c2ccc(F)cc2)cc1	dFosB act-1 43 | dFosB act-2 inactive
CCN(CC(=O)Nc1ccccc1C(F)(F)F)C(=O)CCc1nc2sc3c(c2c(=O)[nH]1)CCCC3	none
CC(C)NC(=O)N1CC2(C1)[C@H](c1ccccc1)[C@@H](CO)N2CCC(F)(F)F	none (no result: Vif inh, Neddyl block, A1 inh, dFosB act-1)
CC(=O)Nc1sc(C)c(C)c1C(=O)OCC(=O)NCc1ccc(Cl)cc1	dFosB act-1 90 | dFosB act-2 inactive
O=C(Nc1cccnc1Cl)c1cc(-c2ccc(F)cc2)on1	dFosB act-1 84 | dFosB act-2 inactive
CCCNC(=O)C[C@@H]1CC[C@@H]2[C@H](COC[C@@H](O)CN2Cc2ccccc2F)O1	none (no result: Vif inh, Neddyl block, A1 inh, dFosB act-1)
Cc1ccccc1C(=O)NNC(=O)CSc1nc(-c2ccccc2)cc(=O)[nH]1	dFosB act-1 40 | dFosB act-2 inactive
COc1cccc(-c2ccc(-c3noc(-c4ccccc4F)n3)c(OC)n2)c1	none (no result: GSIS activator)
CCOCCn1c(=NC(=O)/C=C/c2ccccc2Cl)sc2cc(NC(C)=O)ccc21	none (not shown: Neddyl block)
COc1ccccc1-c1cn(CC[C@H]2CC[C@H](NC(=O)C3CC3)[C@H](CO)O2)nn1	none (no result: Vif inh, Neddyl block, A1 inh, dFosB act-1)
CC(O)(c1ccccc1)c1nc(-c2cccc(C(F)(F)F)c2)cs1 (stereo not drawn)	none (no result: Vif inh, A1 inh, dFosB act-1)
CCOc1ccc(-c2nnn(CC(=O)Nc3cccc(OC)c3)n2)cc1OCC	dFosB act-1 19 | dFosB act-2 inactive
COC(=O)N/N=C\c1c(C)nn(-c2ccccc2)c1Cl	none
O=C(C[C@H]1CC[C@@H]2[C@H](COC[C@H](O)CN2C(=O)c2ccccc2F)O1)NCc1ccc(Cl)c(Cl)c1	none (no result: Vif inh, Neddyl block, A1 inh, dFosB act-1)
CCOC(=O)c1sc(NC(=O)c2ccc(Cl)s2)cc1C	none (not shown: Neddyl block)
C[C@H]1CN([C@@H](C)CO)C(=O)c2cccc(NC(=O)Nc3ccc(F)cc3)c2O[C@@H]1CN(C)S(C)(=O)=O	none (no result: Vif inh, Neddyl block, A1 inh, dFosB act-1)
O=C(CSc1nc(-c2ccccc2)cc(=O)[nH]1)NCc1ccc2c(c1)OCO2	dFosB act-1 49 | dFosB act-2 inactive
CSc1cccc(NC(=O)c2nnn(CC(=O)Nc3cc(C)cc(C)c3)c2N)c1	dFosB act-1 64 | dFosB act-2 inactive
C[C@@H]1CN([C@H](C)CO)C(=O)c2cc(NS(=O)(=O)c3cn(C)cn3)ccc2O[C@@H]1CN(C)C(=O)Nc1cccc2ccccc12	none (no result: Vif inh, Neddyl block, A1 inh, dFosB act-1)
Cc1cccc(NC(=O)CN2C(=O)S/C(=C\c3ccccn3)C2=O)c1	dFosB act-1 41 | dFosB act-2 inactive
Cc1cccc2nc(-c3cccc(NC(=O)c4ccc(Cl)cc4)c3)cn12	dFosB act-1 21 (no result: GSIS activator) | dFosB act-2 inactive
COc1ccccc1CNC(=O)/C=C/c1cc2c(cc1Br)OCO2	dFosB act-1 45 (no result: Vif inh, GSIS activator) | dFosB act-2 inactive
Cc1ccc2nc(Cl)c(C3CC(c4cccs4)=NN3C(=O)CCC(=O)O)cc2c1 (stereo not drawn)	none
C[C@H]1CN(C)C(=O)c2cccnc2O[C@H]1CN(C)S(C)(=O)=O	none (no result: Vif inh, Neddyl block, A1 inh, dFosB act-1)
CNC[C@@H]1Oc2c(NS(C)(=O)=O)cccc2C(=O)N([C@H](C)CO)C[C@@H]1C	none (no result: Vif inh, Neddyl block, A1 inh, dFosB act-1)
COc1ccc(S(=O)(=O)N(C)C[C@H]2OCc3cnnn3CCCC(=O)N([C@@H](C)CO)C[C@@H]2C)cc1	none (no result: Vif inh, Neddyl block, A1 inh, dFosB act-1)
Cc1nc(N)nc(N)c1-c1ccc(Cl)c(Cl)c1	none (no result: A1 inh, GSIS activator)
O=C(Nc1ccc2c(c1)[C@H]1C[C@@H](CC(=O)N3CCCCC3)O[C@@H](CO)[C@H]1O2)c1ccc2c(c1)OCO2	none (no result: Vif inh, Neddyl block, A1 inh, dFosB act-1)
CCC(=O)Nc1cccc(NC(=O)c2ccc3c(c2)OCO3)c1	dFosB act-1 28 (no result: GSIS activator) | dFosB act-2 inactive
CN(CC(=O)Nc1ccc(Cl)c(C(F)(F)F)c1)C(=O)CCc1nc2ccccc2c(=O)[nH]1	dFosB act-1 52 | dFosB act-2 inactive
Cc1ccc(NC(=O)Cn2cc(C(F)(F)F)cc(Cl)c2=O)cc1Cl	dFosB act-1 23 | dFosB act-2 inactive
C[C@@H]1CN([C@H](C)CO)S(=O)(=O)c2ccc(Br)cc2O[C@H]1CN(C)Cc1ccncc1	none (no result: Vif inh, Neddyl block, A1 inh, dFosB act-1)
COc1cccc(Cn2cnc3c(NS(=O)(=O)c4ccc(Cl)cc4)c(C)c(C)cc32)c1	dFosB act-1 17 | dFosB act-2 inactive
COc1cc(NC(=O)c2ccc(Cl)cc2Cl)ccc1-c1cc2ccccc2oc1=O	dFosB act-1 24 | dFosB act-2 inactive
Cc1cc(OCC(=O)Nc2cc(-c3nn4c(C)nnc4s3)ccc2C)ccc1Cl	dFosB act-1 38 | dFosB act-2 inactive
CCOC(=O)c1c(C)nc2sc(C(=O)Nc3ccc(C(C)=O)cc3)c(N)c2c1-c1ccc(OC)cc1	A1 inh inconclusive, dFosB act-1 19 (not shown: Neddyl block, GSIS activator) | dFosB act-2 inactive
Cc1ccc(S(=O)(=O)N(C)C[C@@H]2OCCCC[C@@H](C)Oc3ccc(NC(=O)c4ccccc4)cc3C(=O)N([C@@H](C)CO)C[C@H]2C)cc1	none (no result: Vif inh, Neddyl block, A1 inh, dFosB act-1)
O=C(CN1C(=O)S/C(=C\c2ccccn2)C1=O)Nc1ccccc1	dFosB act-1 61 | dFosB act-2 inactive
CCN(CC(=O)NCc1cccs1)C(=O)CCOc1ccccc1	none
Cc1ccc(NC(=O)[C@H](Cc2c[nH]c3ccccc23)NC(=O)[C@@H]2Cc3ccccc3CN2)c(C)c1	dFosB act-1 34 | dFosB act-2 inactive
O=C(O)c1ccc(/C=N/Nc2nc3ccccc3[nH]2)cc1	dFosB act-1 25 | dFosB act-2 inactive
Cc1c(Cc2ccccc2)sc(NC(=O)c2ccco2)c1C(N)=O	GSIS activator 86, dFosB act-1 21 (not shown: Neddyl block) | dFosB act-2 inactive
